{"source": "paper PMC12136788", "binders": {"B1": {"name": "ENSG00000198589:be:win_6851|CDS|ENSG00000198589|bound_else_gene|NA|bound_elsewhere_windowed (ssRNA)", "RNA": "GGGAGUUCUACAGUCCGACGAUCAAGUUCCAAAGUUUCACUAUGGUACUCAUUACUCAACUGCAAGUUUUGUUCUUGCAUGGCUGCUAAGAAUAGAACCCUUUACAACUUAUUUCCUAAAUUUGCAAGGAGGCAAAUUUGAUCCAACAGAGGAUUGAGCAUCA"}, "B2": {"name": "chr9:15474029:15474130:-|CDS|ENSG00000164985|unk|FALSE|unique (ssRNA)", "RNA": "GGGAGUUCUACAGUCCGACGAUCAAGAAAAGAGCCGGAUAAAAAAGAGGGGAAGAAAGAAGUUGAAUCAAAAAGGAAAAAUUUAGCUAAAACAGGGGUUACUUCAACCUCCGAUUCUGAAGAAGAAGGAGAUGAUCAAGAAGGCAACAGAGGAUUGAGCAUCA"}, "B3": {"name": "chr12:57516587:57516808:-|three_prime_utr|ENSG00000175197|control|control|control (ssRNA)", "RNA": "GGGAGUUCUACAGUCCGACGAUCCCCCCACUUGGGCCACACUACCCACCUUUCCCAGAAGUGGCUACUGACUACCCUCUCACUAGUGCCAAUGAUGUGACCCUCAAUCCCACAUACGCAGGGGGAAGGCUUGGAGUAGACAAACAACAGAGGAUUGAGCAUCA"}, "B4": {"name": "chr8:6757792:6757893:+|3pUTR|ENSG00000155189|msi1|FALSE|unique (ssRNA)", "RNA": "GGGAGUUCUACAGUCCGACGAUCAUUUAUUACAACUUGACAGCUCCAAGCUCUUAUUACUAAAGUAUUUAGUAUCUUGCAGCUAGUUAAUAUUUCAUCUUUUGCUUAUUUCUACAAGUCAGUGAAAUAAAUUGUAUUUAGGAACAACAGAGGAUUGAGCAUCA"}, "B5": {"name": "chr5:141515350:141515460:-|3pUTR|ENSG00000131504|msi1_unk|FALSE|overlapping (ssRNA)", "RNA": "GGGAGUUCUACAGUCCGACGAUCCUCAGCUUUCCAUCCCCAGCUAGGAAGAAAGAAUGGCACUCUUGGGCUUGGCCCAGAAUUAGAGUUAUUAGAGCAAGAGAGAGCUUAGGAAGCAUGAGGGCAACUAUAGUGAGGCCUUAUCAACAGAGGAUUGAGCAUCA"}, "B6": {"name": "chr5:132696315:132696416:-|3pUTR|ENSG00000131437|msi1|FALSE|unique (ssRNA)", "RNA": "GGGAGUUCUACAGUCCGACGAUCGUUGUACUACUACUCUUCAAUUGUACUGUGCAGGGAAGUUGGGGGAACAGUUCAUACUAUAGAGAGUUACAGUUUAGAUGUAUGUGUAAAUCGAUUAGCUAUUUAUCCAACUACUGUAUACAACAGAGGAUUGAGCAUCA"}, "B7": {"name": "chr5:132696315:132696416:-|3pUTR|ENSG00000131437|msi1|total|mutant (ssRNA)", "RNA": "B6 RNA with U83C, A84C, U98C, A99C, U119C, A120C"}, "B8": {"name": "chr8:103332422:103332528:+|3pUTR|ENSG00000164930|msi1|FALSE|unique (ssRNA)", "RNA": "GGGAGUUCUACAGUCCGACGAUCUUUUUUAACAUUUAGAAUAUUACAUUUUGUAUUAUACAGUACCUUUCUCAGACAUUUUGUAGAAUUCAUUUCGGCAGCUCACUAGGAUUUUGCUGAACAUUAAAAAGUGUGAUAGCGAUACAACAGAGGAUUGAGCAUCA"}, "B9": {"name": "chr8:42175261:42175472:-|3pUTR|ENSG00000104368|msi1|total|mutant (ssRNA)", "RNA": "GGGAGUUCUACAGUCCGACGAUCGUAUUCCUUUUGUGUACAGUGUGUAAAGUGUAAAUCCUUUUUCUUUAUAAACUUCCGAGCCGCAUGAGAGAAUUGUAUCAUUUGAACAACCCGGCUUCAGCAUAUUUACCGCAAUCCAUGCAACAGAGGAUUGAGCAUCA"}, "B10": {"name": "chr5:138184526:138184629:+|CDS|ENSG00000112984|unk|FALSE|unique (ssRNA)", "RNA": "GGGAGUUCUACAGUCCGACGAUCGUGCAUGCCCCACCUAUGCAACUGGGAUUCCCAUCCCUGCACUCGUUCAUCAAGGAACAUAGUCUUCAGGUAUCCCCCAGCUUAGAGAAAGGGGCUAAGGCAGACACAGGCCUUGAUGAUCAACAGAGGAUUGAGCAUCA"}, "B11": {"name": "chr8:103332422:103332528:+|3pUTR|ENSG00000164930|msi1|total|mutant (ssRNA)", "RNA": "B8 RNA with U36C, A37C, U83C, A84C, U106C, A107C, U136C, A137C"}, "B12": {"name": "chr4:65323451:65323552:-|3pUTR|ENSG00000145242|msi1|total|mutant (ssRNA)", "RNA": "GGGAGUUCUACAGUCCGACGAUCAUCAAGAAAAAGUACAAUACAGGGUGUAUAUUUAUUUUUUGUGUUAUAAAGUUUACUUUCCGUUGCUCUUCCCGAGAUUAUCCGGUAAUAAAUGUGUAUAUACUGUAUAAUUUGCAAUAUCAACAGAGGAUUGAGCAUCA"}, "B13": {"name": "chr8:42175261:42175472:-|3pUTR|ENSG00000104368|msi1|FALSE|unique (ssRNA)", "RNA": "B9 RNA with C78U, C79A, C83U, C84A, C114U, C115A, C132U, C133A"}, "B14": {"name": "chr5:141515350:141515460:-|3pUTR|ENSG00000131504|msi1_unk|total|mutant (ssRNA)", "RNA": "B5 RNA with U44C, A45C, U83C, A84C, U92C, A93C, U109C, A110C, U130C, A131C"}, "B15": {"name": "chr7:80742675:80742739:-|3pUTR|ENSG00000075223|msi1_unk|FALSE|overlapping (ssRNA)", "RNA": "GGGAGUUCUACAGUCCGACGAUCGUAGCUUGACAAUUCAGUGACUUAAUAUCUAUUCCAUUUGUAUUGUACAUAAAAUUUUCUAGAAAUACACUUUUUUCCAAAGUGUAAGUUUGUGAAUAGAUUUUAGCAUGAUGAAACUGUCAACAGAGGAUUGAGCAUCA"}}, "note": "Changes are numbered by the printed parent chain. Over roughly 5,800 sequences, “enrichment r” has its median near 0.54; the highest 2% begin near 16. Only a selection was taken, and the highest values are over-represented in it overall."}
{"biological_target": "MSI1 full-length (mouse, UniProt Q61474 1-362)", "sequence (Q61474 whole entry)": "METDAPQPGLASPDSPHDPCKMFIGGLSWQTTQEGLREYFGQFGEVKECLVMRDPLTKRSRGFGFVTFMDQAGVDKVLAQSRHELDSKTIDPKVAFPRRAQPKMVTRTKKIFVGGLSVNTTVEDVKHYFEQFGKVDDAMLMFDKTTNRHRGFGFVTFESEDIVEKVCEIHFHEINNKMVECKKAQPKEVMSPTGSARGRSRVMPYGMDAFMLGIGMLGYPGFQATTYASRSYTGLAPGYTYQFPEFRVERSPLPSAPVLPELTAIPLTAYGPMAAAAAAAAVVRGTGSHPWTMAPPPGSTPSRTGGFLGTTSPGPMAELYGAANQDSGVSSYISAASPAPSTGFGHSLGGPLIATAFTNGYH", "assay": "nsRBNS (natural sequence RNA bind-n-seq); RBNS binding buffer (assumed for nsRBNS): 25 mM Tris pH 7.5, 150 mM KCl, 3 mM MgCl2, 0.01% Triton X-100, 500 ug/ml BSA, 20 U/ml SUPERase-In, 4 C; UNK is unkempt and MSI1 is Musashi-1; names of the RNAs are library labels; protein concentration not given here; high values mean tight binding", "units": {"binding signal": "enrichment R"}}
{"binder": "B1", "binding signal": 0.297}
{"binder": "B2", "binding signal": 0.83}
{"binder": "B3", "binding signal": 0.549}
{"binder": "B4", "binding signal": 1.46}
{"binder": "B5", "binding signal": 28.2}
{"binder": "B6", "binding signal": 19.9}
{"binder": "B7", "binding signal": 0.609}
{"binder": "B8", "binding signal": 51.5}
{"binder": "B9", "binding signal": 0.424}
{"binder": "B10", "binding signal": 0.612}
{"binder": "B11", "binding signal": 0.818}
{"binder": "B12", "binding signal": 1.51}
{"binder": "B13", "binding signal": 33.5}
{"binder": "B14", "binding signal": 0.337}
{"binder": "B15", "binding signal": 6.36}
